# Data taken from article PMC7862700, “An all-to-all approach to the identification of sequence-specific readers for epigenetic DNA modifications on cytosine”.
# Assays:
# Test in all cases: DAPPL (digital affinity profiling via proximity ligation, sequencing); 10 mM Tris-HCl pH 7.5, 50 mM NaCl, 1 mM DTT, 4% glycerol, room temperature, 30 min; GST-TFs on glutathione beads, 16-mer random dsDNA library, 0.1% formaldehyde crosslink after washing; high values mean tight binding
# FLI1 = biological target: T1, FLI1 (Homo sapiens, UniProt Q01543 1-452); conditions: protein: recombinant; tags: N-terminal GST; dsDNA, one strand shown
# T1 sequence: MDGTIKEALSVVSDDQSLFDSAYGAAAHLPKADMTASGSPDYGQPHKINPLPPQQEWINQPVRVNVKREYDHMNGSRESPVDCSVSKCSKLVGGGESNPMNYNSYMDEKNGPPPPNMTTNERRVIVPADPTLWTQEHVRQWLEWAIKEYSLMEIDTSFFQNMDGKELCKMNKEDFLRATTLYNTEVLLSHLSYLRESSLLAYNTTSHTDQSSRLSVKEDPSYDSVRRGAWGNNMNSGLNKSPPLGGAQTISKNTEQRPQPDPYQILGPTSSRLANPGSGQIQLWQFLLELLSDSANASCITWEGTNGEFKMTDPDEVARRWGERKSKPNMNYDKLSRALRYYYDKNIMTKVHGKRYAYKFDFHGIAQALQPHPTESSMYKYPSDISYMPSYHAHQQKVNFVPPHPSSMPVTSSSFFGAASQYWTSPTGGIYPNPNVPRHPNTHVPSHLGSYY
# Method in brief: (§1)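 GST fusions of human transcription factors were expressed in yeast and captured with glutathione beads. Once given DNA barcodes and pooled alongside a tag-only sample, they were incubated for 30 min at room temperature with 200 nmole of a random double-stranded 16-mer DNA library in Tris/NaCl/DTT/glycerol buffer, then washed, crosslinked (0.1% formaldehyde), proximity-ligated, PCR-amplified and sequenced on an Illumina NextSeq500. The binding signal of each hexamer is its read frequency for a factor divided by its frequency for the tag-only sample.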
# ELK1 = biological target: T2, ELK1 (Homo sapiens, UniProt P19419 1-428); conditions: protein: recombinant; tags: N-terminal GST; dsDNA, one strand shown
# T2 sequence: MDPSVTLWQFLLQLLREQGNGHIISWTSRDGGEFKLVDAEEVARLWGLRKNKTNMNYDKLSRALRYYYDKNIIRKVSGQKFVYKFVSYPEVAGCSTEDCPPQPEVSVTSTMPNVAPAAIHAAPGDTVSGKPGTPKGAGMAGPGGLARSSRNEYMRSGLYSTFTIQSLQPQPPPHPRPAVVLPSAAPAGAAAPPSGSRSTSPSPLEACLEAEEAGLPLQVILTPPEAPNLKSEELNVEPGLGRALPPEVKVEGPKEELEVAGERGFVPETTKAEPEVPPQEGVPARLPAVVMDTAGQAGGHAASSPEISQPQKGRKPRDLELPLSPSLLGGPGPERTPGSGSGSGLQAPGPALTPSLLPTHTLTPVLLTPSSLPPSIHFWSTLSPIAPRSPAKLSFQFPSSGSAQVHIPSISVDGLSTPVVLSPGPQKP
# Method in brief: as §1
# GABPA = biological target: T3, GABPA (Homo sapiens, UniProt Q06546 1-454); conditions: protein: recombinant; tags: N-terminal GST; dsDNA, one strand shown
# T3 sequence: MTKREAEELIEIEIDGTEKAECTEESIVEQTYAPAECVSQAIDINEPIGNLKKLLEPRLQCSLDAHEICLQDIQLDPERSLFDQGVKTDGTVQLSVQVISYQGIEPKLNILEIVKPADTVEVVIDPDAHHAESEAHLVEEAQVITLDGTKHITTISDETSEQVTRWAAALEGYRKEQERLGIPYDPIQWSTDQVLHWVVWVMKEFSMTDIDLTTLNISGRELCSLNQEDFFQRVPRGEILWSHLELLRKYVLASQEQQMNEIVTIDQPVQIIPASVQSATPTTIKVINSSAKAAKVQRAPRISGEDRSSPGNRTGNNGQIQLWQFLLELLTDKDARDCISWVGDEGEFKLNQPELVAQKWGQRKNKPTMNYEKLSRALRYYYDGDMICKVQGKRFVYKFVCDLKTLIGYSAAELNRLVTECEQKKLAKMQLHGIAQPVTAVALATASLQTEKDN
# Method in brief: as §1
# ERG = biological target: T4, ERG (Homo sapiens, UniProt P11308 1-479); conditions: protein: recombinant; tags: N-terminal GST; dsDNA, one strand shown
# T4 sequence: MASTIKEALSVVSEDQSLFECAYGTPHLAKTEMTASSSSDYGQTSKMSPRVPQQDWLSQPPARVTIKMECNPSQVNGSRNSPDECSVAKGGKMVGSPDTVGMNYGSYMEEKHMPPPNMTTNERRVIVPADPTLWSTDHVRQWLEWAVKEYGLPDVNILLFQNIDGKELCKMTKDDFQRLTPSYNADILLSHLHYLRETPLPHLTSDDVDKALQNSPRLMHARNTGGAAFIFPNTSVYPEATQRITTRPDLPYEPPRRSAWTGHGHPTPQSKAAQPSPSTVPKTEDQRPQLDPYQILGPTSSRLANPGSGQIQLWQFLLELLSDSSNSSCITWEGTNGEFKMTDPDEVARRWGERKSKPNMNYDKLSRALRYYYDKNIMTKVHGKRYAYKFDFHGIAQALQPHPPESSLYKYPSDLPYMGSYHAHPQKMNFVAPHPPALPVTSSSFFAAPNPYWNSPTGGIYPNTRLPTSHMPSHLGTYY
# Method in brief: as §1
# ELF1 = ELF1 (Homo sapiens, UniProt P32519 1-619); conditions: protein: recombinant; tags: N-terminal GST; dsDNA, one strand shown
# Sequence of ELF1 (P32519 whole entry): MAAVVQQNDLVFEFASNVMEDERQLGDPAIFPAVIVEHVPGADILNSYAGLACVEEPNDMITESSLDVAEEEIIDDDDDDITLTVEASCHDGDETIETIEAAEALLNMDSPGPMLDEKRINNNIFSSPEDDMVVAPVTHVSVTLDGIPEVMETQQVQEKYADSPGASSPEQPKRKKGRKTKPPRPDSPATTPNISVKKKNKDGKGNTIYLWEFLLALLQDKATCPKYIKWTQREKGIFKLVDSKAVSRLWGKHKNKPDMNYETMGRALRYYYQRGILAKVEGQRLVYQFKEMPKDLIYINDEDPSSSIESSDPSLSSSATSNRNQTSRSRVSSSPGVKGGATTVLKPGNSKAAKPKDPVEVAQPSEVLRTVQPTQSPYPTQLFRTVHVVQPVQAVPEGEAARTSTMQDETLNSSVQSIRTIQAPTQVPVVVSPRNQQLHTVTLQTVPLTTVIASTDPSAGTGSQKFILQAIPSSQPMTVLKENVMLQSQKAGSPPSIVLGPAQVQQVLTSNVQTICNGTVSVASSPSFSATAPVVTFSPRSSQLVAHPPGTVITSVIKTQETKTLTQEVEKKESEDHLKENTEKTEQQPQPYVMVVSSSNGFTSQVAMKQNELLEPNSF
# Method in brief: as §1
# EHF = biological target: T5, EHF (Homo sapiens, UniProt Q9NZC4 1-300); conditions: protein: recombinant; tags: N-terminal GST; dsDNA, one strand shown
# T5 sequence: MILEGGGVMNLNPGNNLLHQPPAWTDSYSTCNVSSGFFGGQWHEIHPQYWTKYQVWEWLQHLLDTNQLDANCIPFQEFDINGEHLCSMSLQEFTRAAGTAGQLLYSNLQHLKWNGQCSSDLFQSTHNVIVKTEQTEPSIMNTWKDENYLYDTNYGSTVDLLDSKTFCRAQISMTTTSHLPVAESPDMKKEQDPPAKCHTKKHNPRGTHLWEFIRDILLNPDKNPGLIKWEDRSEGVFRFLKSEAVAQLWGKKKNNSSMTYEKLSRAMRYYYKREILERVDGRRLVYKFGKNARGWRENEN
# Method in brief: as §1
# SPI1 = SPI1 (Homo sapiens, UniProt P17947 1-270); conditions: protein: recombinant; tags: N-terminal GST; dsDNA, one strand shown
# Method in brief: as §1
# SPIB = SPIB (Homo sapiens, UniProt Q01892 1-262); conditions: protein: recombinant; tags: N-terminal GST; dsDNA, one strand shown
# Sequence of SPIB (Q01892 whole entry): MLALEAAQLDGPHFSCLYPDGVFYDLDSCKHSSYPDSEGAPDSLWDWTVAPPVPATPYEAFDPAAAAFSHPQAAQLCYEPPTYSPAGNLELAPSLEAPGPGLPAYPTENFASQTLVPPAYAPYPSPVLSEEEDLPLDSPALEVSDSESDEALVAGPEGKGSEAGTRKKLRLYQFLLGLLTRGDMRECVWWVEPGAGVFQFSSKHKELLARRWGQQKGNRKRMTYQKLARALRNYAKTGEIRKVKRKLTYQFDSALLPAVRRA
# Method in brief: as §1
# ELK3 = biological target: T6, ELK3 (Homo sapiens, UniProt P41970 1-407); conditions: protein: recombinant; tags: N-terminal GST; dsDNA, one strand shown
# T6 sequence: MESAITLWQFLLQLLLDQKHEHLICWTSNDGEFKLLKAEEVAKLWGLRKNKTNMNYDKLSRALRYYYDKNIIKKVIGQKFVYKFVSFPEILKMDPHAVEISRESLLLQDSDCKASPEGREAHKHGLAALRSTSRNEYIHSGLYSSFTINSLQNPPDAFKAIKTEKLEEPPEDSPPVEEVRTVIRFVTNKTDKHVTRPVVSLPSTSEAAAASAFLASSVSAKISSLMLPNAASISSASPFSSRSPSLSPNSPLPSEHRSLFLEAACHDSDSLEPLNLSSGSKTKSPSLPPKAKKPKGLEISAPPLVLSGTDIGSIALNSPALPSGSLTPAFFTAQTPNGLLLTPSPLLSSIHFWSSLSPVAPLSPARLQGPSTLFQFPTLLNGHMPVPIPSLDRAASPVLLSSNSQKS
# Method in brief: as §1
# FEV = biological target: T7, FEV (Homo sapiens, UniProt Q99581 1-238); conditions: protein: recombinant; tags: N-terminal GST; dsDNA, one strand shown
# T7 sequence: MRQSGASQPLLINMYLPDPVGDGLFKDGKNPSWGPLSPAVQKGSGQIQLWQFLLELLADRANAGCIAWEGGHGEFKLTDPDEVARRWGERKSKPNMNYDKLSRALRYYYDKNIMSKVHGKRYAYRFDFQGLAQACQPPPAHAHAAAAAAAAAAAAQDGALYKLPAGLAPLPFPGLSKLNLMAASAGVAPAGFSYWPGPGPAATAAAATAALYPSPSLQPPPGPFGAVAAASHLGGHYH
# Method in brief: as §1
# ETV5 = ETV5 (Homo sapiens, UniProt P41161 1-510); conditions: protein: recombinant; tags: N-terminal GST; dsDNA, one strand shown
# Sequence of ETV5 (P41161 whole entry): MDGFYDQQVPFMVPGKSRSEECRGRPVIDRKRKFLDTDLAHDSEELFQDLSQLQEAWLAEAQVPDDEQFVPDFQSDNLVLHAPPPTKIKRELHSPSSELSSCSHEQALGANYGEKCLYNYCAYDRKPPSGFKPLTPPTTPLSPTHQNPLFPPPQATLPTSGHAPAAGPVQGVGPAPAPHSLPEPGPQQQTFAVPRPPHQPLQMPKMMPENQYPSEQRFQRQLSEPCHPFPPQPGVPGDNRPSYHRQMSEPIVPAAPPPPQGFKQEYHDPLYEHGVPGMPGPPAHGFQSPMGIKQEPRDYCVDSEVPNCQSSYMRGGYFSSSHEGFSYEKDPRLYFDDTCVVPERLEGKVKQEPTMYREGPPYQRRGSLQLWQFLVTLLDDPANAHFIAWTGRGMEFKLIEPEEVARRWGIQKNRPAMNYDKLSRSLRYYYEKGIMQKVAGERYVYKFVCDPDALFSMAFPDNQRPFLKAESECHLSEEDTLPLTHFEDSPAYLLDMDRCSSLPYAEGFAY
# Method in brief: as §1
# HSF1 = HSF1 (Homo sapiens, UniProt Q00613 1-529); conditions: protein: recombinant; tags: N-terminal GST; chain copies: 3; dsDNA, one strand shown
# Sequence of HSF1 (Q00613 whole entry): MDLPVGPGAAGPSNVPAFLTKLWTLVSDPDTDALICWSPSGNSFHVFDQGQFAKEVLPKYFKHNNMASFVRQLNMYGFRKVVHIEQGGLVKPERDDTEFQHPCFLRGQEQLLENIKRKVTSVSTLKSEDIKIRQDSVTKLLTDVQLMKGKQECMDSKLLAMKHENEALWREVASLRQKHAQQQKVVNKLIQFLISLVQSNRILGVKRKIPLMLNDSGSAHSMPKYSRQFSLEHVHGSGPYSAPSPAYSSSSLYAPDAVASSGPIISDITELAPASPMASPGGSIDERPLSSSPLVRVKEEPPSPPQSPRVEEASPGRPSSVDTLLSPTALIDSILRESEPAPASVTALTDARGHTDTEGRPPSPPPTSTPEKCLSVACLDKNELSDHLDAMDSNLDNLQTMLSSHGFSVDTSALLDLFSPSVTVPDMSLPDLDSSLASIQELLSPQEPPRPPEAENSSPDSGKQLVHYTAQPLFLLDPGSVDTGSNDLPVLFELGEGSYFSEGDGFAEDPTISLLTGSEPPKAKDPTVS
# Method in brief: as §1
# SPIC = biological target: T8, SPIC (Homo sapiens, UniProt Q8N5J4 1-248); conditions: protein: recombinant; tags: N-terminal GST; dsDNA, one strand shown
# T8 sequence: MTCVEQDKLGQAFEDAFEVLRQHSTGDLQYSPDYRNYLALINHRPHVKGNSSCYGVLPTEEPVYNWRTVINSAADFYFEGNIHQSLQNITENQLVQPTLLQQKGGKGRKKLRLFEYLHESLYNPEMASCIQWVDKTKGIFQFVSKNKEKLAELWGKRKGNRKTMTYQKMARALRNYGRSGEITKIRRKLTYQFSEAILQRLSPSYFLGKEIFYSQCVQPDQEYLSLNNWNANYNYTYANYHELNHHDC
# Method in brief: as §1
# ELF4 = ELF4 (Homo sapiens, UniProt Q99607 1-663); conditions: protein: recombinant; tags: N-terminal GST; dsDNA, one strand shown
# Sequence of ELF4 (Q99607 whole entry): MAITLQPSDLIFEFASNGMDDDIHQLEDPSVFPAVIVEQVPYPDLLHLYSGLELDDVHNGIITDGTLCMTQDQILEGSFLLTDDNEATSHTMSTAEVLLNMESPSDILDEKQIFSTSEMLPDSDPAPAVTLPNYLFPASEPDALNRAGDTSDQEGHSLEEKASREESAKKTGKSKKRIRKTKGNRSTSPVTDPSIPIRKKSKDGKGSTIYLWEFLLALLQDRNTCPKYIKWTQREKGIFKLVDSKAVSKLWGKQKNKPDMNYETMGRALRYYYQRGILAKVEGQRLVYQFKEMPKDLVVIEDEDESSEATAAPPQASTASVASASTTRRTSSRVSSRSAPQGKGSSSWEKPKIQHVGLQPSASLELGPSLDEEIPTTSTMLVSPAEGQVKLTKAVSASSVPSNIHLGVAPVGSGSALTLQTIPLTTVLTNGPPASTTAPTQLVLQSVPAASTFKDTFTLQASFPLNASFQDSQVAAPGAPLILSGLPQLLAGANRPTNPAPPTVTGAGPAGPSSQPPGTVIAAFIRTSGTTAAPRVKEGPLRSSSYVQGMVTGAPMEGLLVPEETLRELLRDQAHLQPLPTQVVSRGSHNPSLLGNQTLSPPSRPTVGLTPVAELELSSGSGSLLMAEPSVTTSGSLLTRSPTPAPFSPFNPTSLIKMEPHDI
# Method in brief: as §1
# ELK4 = biological target: T9, ELK4 (Homo sapiens, UniProt P28324-2 1-405); conditions: protein: recombinant; tags: N-terminal GST; dsDNA, one strand shown
# T9 sequence: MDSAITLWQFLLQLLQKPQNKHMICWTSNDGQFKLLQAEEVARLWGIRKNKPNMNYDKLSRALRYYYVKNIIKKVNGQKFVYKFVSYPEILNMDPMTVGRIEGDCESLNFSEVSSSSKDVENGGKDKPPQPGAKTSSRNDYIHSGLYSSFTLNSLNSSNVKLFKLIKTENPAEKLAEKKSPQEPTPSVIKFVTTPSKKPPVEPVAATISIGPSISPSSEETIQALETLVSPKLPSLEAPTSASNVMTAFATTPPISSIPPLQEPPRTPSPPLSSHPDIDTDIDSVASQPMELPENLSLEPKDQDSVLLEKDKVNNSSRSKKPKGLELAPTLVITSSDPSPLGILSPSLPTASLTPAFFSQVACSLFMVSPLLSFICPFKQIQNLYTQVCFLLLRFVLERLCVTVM
# Method in brief: as §1
# ETV2 = biological target: T10, ETV2 (Homo sapiens, UniProt O00321 1-342); conditions: protein: recombinant; tags: N-terminal GST; dsDNA, one strand shown
# T10 sequence: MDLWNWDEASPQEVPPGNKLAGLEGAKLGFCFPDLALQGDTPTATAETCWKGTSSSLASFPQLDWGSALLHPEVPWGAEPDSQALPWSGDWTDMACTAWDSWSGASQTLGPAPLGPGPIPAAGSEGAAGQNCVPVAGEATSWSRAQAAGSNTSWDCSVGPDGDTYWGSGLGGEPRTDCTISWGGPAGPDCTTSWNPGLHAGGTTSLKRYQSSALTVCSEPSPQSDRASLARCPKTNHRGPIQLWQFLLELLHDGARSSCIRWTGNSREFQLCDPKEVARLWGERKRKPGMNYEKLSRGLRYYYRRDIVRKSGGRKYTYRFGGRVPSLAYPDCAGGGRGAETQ
# Method in brief: as §1
# ELF3 = biological target: T11, ELF3 (Homo sapiens, UniProt P78545 1-371); conditions: protein: recombinant; tags: N-terminal GST; dsDNA, one strand shown
# T11 sequence: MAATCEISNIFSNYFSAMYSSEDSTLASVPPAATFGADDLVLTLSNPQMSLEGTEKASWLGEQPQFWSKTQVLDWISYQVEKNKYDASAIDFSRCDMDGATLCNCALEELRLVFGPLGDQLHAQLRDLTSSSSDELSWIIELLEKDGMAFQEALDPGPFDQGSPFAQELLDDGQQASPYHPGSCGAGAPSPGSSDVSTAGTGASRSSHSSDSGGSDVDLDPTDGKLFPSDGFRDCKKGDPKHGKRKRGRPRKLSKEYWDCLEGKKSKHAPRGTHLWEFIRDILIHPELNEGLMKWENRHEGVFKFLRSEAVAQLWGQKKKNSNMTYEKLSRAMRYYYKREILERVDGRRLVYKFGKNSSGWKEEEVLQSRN
# Method in brief: as §1
# ETV1 = ETV1 (Homo sapiens, UniProt P50549 1-477); conditions: protein: recombinant; tags: N-terminal GST; dsDNA, one strand shown
# Sequence of ETV1 (P50549 whole entry): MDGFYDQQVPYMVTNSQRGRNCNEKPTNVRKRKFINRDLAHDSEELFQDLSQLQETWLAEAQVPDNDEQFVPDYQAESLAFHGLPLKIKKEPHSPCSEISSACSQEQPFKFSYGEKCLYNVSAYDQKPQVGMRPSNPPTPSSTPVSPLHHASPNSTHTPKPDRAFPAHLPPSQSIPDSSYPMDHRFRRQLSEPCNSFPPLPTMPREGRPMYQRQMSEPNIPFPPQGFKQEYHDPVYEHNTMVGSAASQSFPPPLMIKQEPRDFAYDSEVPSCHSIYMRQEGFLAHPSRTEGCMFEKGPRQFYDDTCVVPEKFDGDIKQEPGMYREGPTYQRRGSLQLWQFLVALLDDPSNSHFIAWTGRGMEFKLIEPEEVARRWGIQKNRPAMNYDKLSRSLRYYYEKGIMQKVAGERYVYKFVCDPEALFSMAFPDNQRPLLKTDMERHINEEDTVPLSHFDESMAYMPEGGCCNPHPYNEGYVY
# Method in brief: as §1
sequence,measurement,setting,value
CGACCC,binding signal,FLI1,"1.42 fold enrichment (6-mer frequency, TF over GST control)"
same,binding signal,ELK1,"1.46 fold enrichment (6-mer frequency, TF over GST control)"
same,binding signal,GABPA,"1.44 fold enrichment (6-mer frequency, TF over GST control)"
same,binding signal,ERG,"1.22 fold enrichment (6-mer frequency, TF over GST control)"
same,binding signal,ELF1,"1.26 fold enrichment (6-mer frequency, TF over GST control)"
same,binding signal,EHF,"1.29 fold enrichment (6-mer frequency, TF over GST control)"
same,binding signal,SPI1,"1.23 fold enrichment (6-mer frequency, TF over GST control)"
same,binding signal,SPIB,"1.21 fold enrichment (6-mer frequency, TF over GST control)"
same,binding signal,ELK3,"1.37 fold enrichment (6-mer frequency, TF over GST control)"
same,binding signal,FEV,"1.17 fold enrichment (6-mer frequency, TF over GST control)"
same,binding signal,ETV5,"1.3 fold enrichment (6-mer frequency, TF over GST control)"
same,binding signal,HSF1,"1.03 fold enrichment (6-mer frequency, TF over GST control)"
same,binding signal,SPIC,"1.23 fold enrichment (6-mer frequency, TF over GST control)"
same,binding signal,ELF4,"1.31 fold enrichment (6-mer frequency, TF over GST control)"
same,binding signal,ELK4,"1.17 fold enrichment (6-mer frequency, TF over GST control)"
same,binding signal,ETV2,"1.39 fold enrichment (6-mer frequency, TF over GST control)"
same,binding signal,ELF3,"1.2 fold enrichment (6-mer frequency, TF over GST control)"
same,binding signal,ETV1,"1.23 fold enrichment (6-mer frequency, TF over GST control)"
